Measurements from PubChem BioAssay.
Measured potencies and affinities stand elsewhere. Activity calls are given as the source filed them. No rule for the calls is given here.

Tests used:
[1] = A549 cell cytotoxicity, dose response, cytotoxicity control, plate reader, cherry-pick, antagonist series (AID 743412); conditions: series mostly up to 26 µM
[2] = toxicity toward HepG2 liver cells – cell-based, plate reader, cherry-pick, antagonist series, cytotoxicity control, dose response (AID 743416); conditions: series mostly up to 26 µM
[3] = target: Melanocortin receptor 4 (Homo sapiens) (UniProt P32245); assay: blockade of melanocortin 4 receptor signaling – cell-based, plate reader, cherry pick, counter-screen for LGR2 antagonist project, dose response (AID 743444); conditions: MC4R-expressing cells, antagonist mode; series mostly up to 35 µM

SMILES	outcome [1]	outcome [2]	outcome [3]
C[C@H](CO)N1C[C@H](C)[C@@H](CN(C)CC2CCOCC2)Oc2ncc(Br)cc2C1=O	inactive	inactive	inactive
CCOC(=O)C(C)N1c2cccc3cccc(c23)S1(=O)=O (stereo unspecified)	inactive	inactive	inactive
CCc1ccc2ncc(S(=O)(=O)c3ccc(C)c(C)c3)c(N3CCCC3)c2c1	inactive	inactive	inactive
C[C@@H]1CN([C@@H](C)CO)C(=O)c2cccc(NC(=O)Nc3ccc(C(F)(F)F)cc3)c2O[C@H]1CN(C)C(=O)Nc1cccc2ccccc12	inactive	inactive	inactive
Cc1ccc(S(=O)(=O)N2[C@@H](CO)CO[C@H]2CC(=O)OCc2ccccc2)cc1	inactive		inactive
O=C(c1ccc(F)cc1)N1CC(=O)N2[C@@H](CO)[C@@H](c3ccc(C#CC4CCCC4)cc3)[C@@H]2C1	inactive	inactive	inactive
Cc1noc(C)c1S(=O)(=O)Nc1cccc2c1O[C@H](CN(C)C(=O)Nc1ccc(F)cc1)[C@H](C)CN([C@H](C)CO)C2=O	inactive	inactive	inactive
CCc1nnc(NC(=O)CSc2nnc3ncccn23)s1	inactive	inactive	inactive
Cc1ccc(NC(=O)c2ncn(CC(=O)NCc3ccc4[nH]ccc4c3)n2)cc1C	inactive	inactive	inactive
CC1(c2ccccc2Cl)NC(=O)N(CC(=O)N2CCc3ccccc32)C1=O (stereo unspecified)	inactive	inactive	inactive
O=C(Nc1cc(S(=O)(=O)Nc2ccccc2Cl)ccc1O)c1ccc(F)cc1F	inactive	inactive	inactive
O=S1(=O)CCOC[C@H](CC2CCCCC2)N1Cc1ccccc1F	inactive	inactive	inactive
Cn1cnc(S(=O)(=O)N2C[C@@H](O)COC[C@H]3O[C@H](CC(=O)NC4CCCC4)CC[C@@H]32)c1	inactive	inactive	inactive
CO[C@@H]1CN(C)C(=O)c2ccc(NC(=O)C3CC3)cc2OC[C@@H](C)NC[C@@H]1C	inactive	inactive	inactive
COc1ccc(-c2noc(CCC(=O)N3CCN(c4ccc(Cl)cc4)CC3)n2)cc1	inactive	inactive	inactive
COc1cccc(C(=O)Nc2ccc3c(c2)OC[C@@H](C)N(CC2CC2)C[C@H](C)[C@H](OC)CN(C)C3=O)c1	inactive	inactive	inactive
CC1CN(C(=O)c2cccc(S(=O)(=O)Nc3cc(Cl)ccc3Cl)c2)CC(C)O1 (stereo unspecified)	inactive	inactive	inactive
CO[C@H]1CN(C)C(=O)c2ccc(NC(=O)C3CC3)cc2OC[C@@H](C)N(C(=O)Cc2ccccn2)C[C@H]1C	inactive	inactive	inactive
Cc1ccc(CNS(=O)(=O)c2ccc3c(c2)CCN3C(=O)CCCC(=O)O)cc1	inactive		inactive
C=CCn1c(SCC(=O)Nc2ncc(Cc3ccc(C)c(Cl)c3)s2)nnc1-c1ccncc1	inactive	inactive	inactive
CCc1cc(-c2ccc3c(c2)COc2c4ccccc4nn2-3)on1		inactive	
COc1ccc(-n2ncc3c(N(C)C4CCCCC4)ncnc32)cc1		inactive	

SMILES	outcome [1]	outcome [2]	outcome [3]
CCCCNc1c(-c2cccc(-c3cc(C(C)=O)cs3)c2)nc2ccc(C)cn12		inactive	
N#Cc1cccc(-c2ccc(C3[C@@H]4CN(C(=O)c5ccccn5)C[C@H]3N4)cc2)c1 (stereo partly specified)		inactive	
CCc1ccc2oc(-c3ccc(N)cc3)nc2c1		inactive	
Cc1ccc(C#N)c(SCc2nnc(-c3ccc(Cl)cc3)o2)n1		inactive	
Cc1ccc(S(=O)(=O)Nc2ccc3c(c2)CC(=O)N([C@H](C)CO)C[C@H](C)[C@H](CN(C)Cc2ccc(Cl)c(Cl)c2)O3)cc1		inactive	
COc1ccc(-c2cc(-c3ccccc3)no2)cc1		inactive	
Nc1ccc(-c2nc3ccc(N)cc3s2)cc1		inactive	
O=C(O)c1cccc(COc2ccc(CO)cc2Cl)c1		inactive	
COCCn1c(C)cc(C(=O)CSc2nnc3ccccn23)c1C		inactive	
Cc1ccc(S(=O)(=O)N(C)C[C@H]2Oc3c(cccc3N(C)C)C(=O)N([C@@H](C)CO)C[C@@H]2C)cc1		inactive	
Clc1ccc(-c2cc(-c3ccccn3)on2)c(Cl)c1		inactive	
CN1CCN(c2ccc(NC(=O)N3CCc4ccccc43)cc2)CC1		inactive	
Cc1ccc2nc(-c3ccc(NC(=O)C4CCCO4)cc3)[nH]c2c1 (stereo unspecified)		inactive	
C[C@H](CO)N1C[C@H](C)[C@H](CN(C)C(=O)Nc2ccccc2)OCCCC[C@H](C)Oc2ccc(NC(=O)Nc3ccc4c(c3)OCO4)cc2C1=O		inactive	
CN1c2ccc(-c3ccc(F)cc3)cc2[C@H]2[C@H](CCN2C(=O)Nc2ccc(F)cc2)[C@H]1CO		inactive	
COc1ccc(-c2cc(C(=O)Nc3cccc(O)c3)no2)cc1		inactive	
O=C(c1ccccc1)N1CCSc2sccc2C1=O		inactive	
Cc1ccccc1-c1ccc([C@H]2[C@@H](CO)N3CCCCN(S(=O)(=O)c4ccc(F)cc4)C[C@@H]23)cc1		inactive	
CCCNC(=O)COC(=O)c1ccccc1C(=O)c1ccc(Cl)c([N+](=O)[O-])c1		inactive	
CCOc1ccc(-c2cnc3ccccc3n2)cc1		inactive	
COCCOc1cc(NCc2ccccc2)c2ncn(C(C)C)c2c1		inactive	
